Reference: PubChem BioAssay AID640 (Columbia University Molecular Screening Center, 2007)
Among all 96,000 compounds or so, about 200 (0.21%) were called active.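 How the source made its calls: active means inhibition at 2 µM at or above a set limit, the screen mean plus 3 SD (cut at about 24% in these data); inactive means the rest.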 Shown is part of a subset that was picked to be rich in actives.

biological target: Tyrosine-protein phosphatase non-receptor type 22 (Homo sapiens) (UniProt Q9Y2R2); assay: PTPN22 phosphatase inhibitors, primary screen, biochemical, DiFMUP fluorescence, 2 µM (AID 640); details: recombinant LYP catalytic domain, at 2 µM, stronger effect = higher value;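 further: 0% = DMSO with enzyme and 100% = enzyme fully blocked by orthovanadate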
Sequence (Q9Y2R2 whole entry, looked up, the tested form may be a part): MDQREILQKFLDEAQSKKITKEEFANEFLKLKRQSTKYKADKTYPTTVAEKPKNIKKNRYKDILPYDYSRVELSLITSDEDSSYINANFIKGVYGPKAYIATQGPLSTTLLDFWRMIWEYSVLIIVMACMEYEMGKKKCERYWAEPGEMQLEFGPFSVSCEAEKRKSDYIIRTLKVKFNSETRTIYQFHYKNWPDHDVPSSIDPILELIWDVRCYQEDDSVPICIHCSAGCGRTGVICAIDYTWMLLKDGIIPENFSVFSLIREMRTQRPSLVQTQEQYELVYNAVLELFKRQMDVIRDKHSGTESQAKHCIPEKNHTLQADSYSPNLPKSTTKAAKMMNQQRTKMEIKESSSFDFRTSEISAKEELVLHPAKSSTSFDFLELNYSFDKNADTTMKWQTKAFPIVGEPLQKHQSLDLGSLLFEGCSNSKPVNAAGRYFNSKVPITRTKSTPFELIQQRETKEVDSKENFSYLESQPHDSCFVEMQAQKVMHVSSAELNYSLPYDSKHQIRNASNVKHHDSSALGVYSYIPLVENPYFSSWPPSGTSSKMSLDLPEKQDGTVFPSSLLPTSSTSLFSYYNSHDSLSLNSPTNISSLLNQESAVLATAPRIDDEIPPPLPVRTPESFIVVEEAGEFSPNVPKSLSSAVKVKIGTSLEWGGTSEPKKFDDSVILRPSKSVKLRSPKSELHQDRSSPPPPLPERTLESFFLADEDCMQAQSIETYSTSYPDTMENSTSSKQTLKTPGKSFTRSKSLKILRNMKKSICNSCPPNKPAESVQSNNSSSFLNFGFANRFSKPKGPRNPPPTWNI

inhibition, active:
CCCCCCc1cc2cc(-c3nnc(-c4cccc(OC)c4)o3)c(=O)oc2cc1O 30.9%
CSc1ccc(/C=N\NC(=O)COc2ccc(Cl)cc2Br)cc1 26.5%
c1ccc(-c2nccc(-c3ccc(-n4cnc5ccccc54)cc3)n2)nc1 39.8%

inhibition, inactive:
COC(=O)CNS(=O)(=O)c1ccc(OC)cc1 -2.1%
Cc1oc(-c2ccccc2Cl)[n+]([O-])c1C -4.8%
CCOC(=O)c1c(C)nc2c(c1C)c(=O)oc1ccccc12 -31.8%
CCCCc1nnc(NC(=O)CS(=O)(=O)Cc2ccccc2)s1 3.6%
c1ccc2c(-c3nn4nnnc4c4ccccc34)cccc2c1 11.7%
Cc1ccc(-n2c(C)cc(/C=N/Nc3ccc([N+](=O)[O-])cn3)c2C)c(C)c1 11.5%
COc1ccc(/C(O)=C2/C(=O)C(=O)N(CC3CCCO3)C2c2ccc(OC)c(OC)c2)cc1 (stereo not given) -1.4%
CCSc1nc(-c2ccc(OC)cc2)cc(-c2ccc(OC)cc2)c1C#N -15.9%
CC1(C)NC(=O)N(CCCCSc2ccc(Cl)cc2)C1=O 3.1%
Cc1ccc2nc(SC(C)C(=O)NCc3ccco3)[nH]c2c1 (stereo not given) -3.6%
O=C(CCl)NNc1cccc(Cl)n1 2.9%
COc1ccc([N+](=O)[O-])cc1C1NN=C(c2cccc3ccccc23)S1 (stereo not given) 10.1%
O=C(NCc1ccco1)C1(c2ccc(Cl)cc2)CCCC1 -8.9%
CCSc1nnc(NC(=O)Cc2ccccc2OC)s1 15.4%
CCOC(=O)C1=C(CSc2nnnn2C)N(C)C(=O)NC1c1ccccc1 (stereo not given) 6.4%
CCCCN1C(=O)/C(=C2/C=CC=CN2C)SC1=S -5.6%
O=C(NCCCCc1ccccc1)C1CC(c2ccc([N+](=O)[O-])cc2)=NO1 (stereo not given) -3.2%
Cc1ccc(-c2cc(C(=O)NCC3CCCO3)c3ccccc3n2)o1 (stereo not given) 2.7%
CC(C)C(NC(=O)c1ccc(Cl)cc1)C(=O)O (stereo not given) 0.8%
Oc1ccc2ccc3cccc[n+]3c2c1 2.8%
O=C(CSc1ccccc1)Nc1ccc(NC(=O)c2ccco2)cc1 8.9%
Cc1cc(=O)oc2cc(OCC3CC(c4ccccc4Cl)=NO3)ccc12 (stereo not given) 0.4%
O=C(CSc1nc2ccccc2o1)N1c2ccccc2Sc2ccc(Cl)cc21 4.8%
CCOc1c2ccc(C(=O)NC3CCCc4ccccc43)cc2nn1CC (stereo not given) -7.5%
c1ccc(CC2CCN(c3nc4ccccc4n4cnnc34)CC2)cc1 7.3%
COc1cc(OC)cc(-c2cc3nc(C4CCN(C(=O)OC(C)(C)C)CC4)cc(=O)n3[nH]2)c1 -4.9%
COc1ccc(Nc2cc(=O)oc3ccccc23)cc1 5%
c1ccc(CSc2ncnc3c2sc2nc(N4CCOCC4)c4c(c23)CCCC4)cc1 10.1%
O=[N+]([O-])c1ccc(N2CCN(S(=O)(=O)c3ccc4ccccc4c3)CC2)cc1NCc1ccco1 4.1%
Cn1cc([N+](=O)[O-])c(C(=O)Nc2ccc3c(c2)OCCO3)n1 3.8%
COc1ccc(S(=O)(=O)NCc2ccc(C(=O)N(C)Cc3ccco3)cc2)cc1 -6%
Cc1cc(/C=C2/SC(=O)N(CC(=O)OC(C)C)C2=O)c(C)n1C 9.2%
CC(C)(C)c1cc(=O)n2c(nc3ccccc32)[nH]1 16.2%
Cc1cc(C)c(NC(=O)CN2CCOCCOCCOCCOCC2)c(C)c1 3.4%
CCCn1nnc(NC(=O)COc2ccc(CC)cc2)n1 14.5%
O=C(CN(c1ccccc1)S(=O)(=O)c1ccc(Cl)cc1)Nc1ccccc1C(=O)N1CCCC1 3%
Cc1sc2nc(SCC(N)=O)n(C)c(=O)c2c1C -1%
CNC(=O)c1nnc(Cc2ccc(Cl)cc2)o1 -2.1%
Cc1cccc(-n2ncc(C#N)c2-n2cccc2)c1 -13.4%
O=C(Nc1ccon1)c1sc2ccccc2c1Cl -12.9%
Cc1ccc(OCC(=O)N/N=C\c2ccco2)c(C)c1 -4.2%
COc1ccccc1NC(=O)CSc1nnc(C)n1CC1CCCO1 (stereo not given) -14.6%
CC1CCCCN1S(=O)(=O)c1ccc(C(=O)Nc2nnc(-c3cccs3)o2)cc1 (stereo not given) 17.2%
CC(c1ccco1)N(C(=O)Nc1ccccc1)C1CCCCC1 (stereo not given) -2%
CC(=O)c1cnc(SCCN2C(=O)c3ccccc3C2=O)nc1C -4.7%
CCOc1cc(C(=O)Nc2c(C)ccc3nsnc23)cc(OCC)c1OCC -14.9%
COCCN(C(=O)c1ccco1)c1nnc(-c2ccc(OC)cc2)s1 10.8%
O=S(=O)(N/N=C\c1cccn1-c1ccccc1)c1ccc2ccccc2c1 -4.4%
CCOC(=O)c1c(NC(C)=O)sc2c(O)c(Br)ccc12 7.9%
CCCCN(CC)CCCNC(=O)CS(=O)(=O)Cc1nc(-c2cccc(OC)c2)oc1C 4.8%
CCc1ccc2c(c1)C1(NN=C(c3ccccc3)S1)C(=O)N2 (stereo not given) 15.3%
Brc1ccc(-c2nnc(-c3ccccc3)o2)o1 -8.3%
Cc1ccc(S(=O)(=O)N(CC(=O)N2CCc3ccccc3C2)c2cccc(Cl)c2)cc1 4.6%
COC(=O)CNC(c1ccccc1Cl)c1cc(Br)ccc1NC(=O)CCN1CCOCC1 (stereo not given) 7.7%
CS(=O)(=O)N(CC(=O)Nc1ccc(Cl)c(Cl)c1)C1CCCCC1 -10%
O=S(=O)(NN=C1CCCCCCC1)c1ccc(Br)cc1 6.1%
CC(C)OC(=O)CN1C(=O)C(=O)c2ccccc21 -2.8%
CC(C)(C)NS(=O)(=O)c1ccc(NC(=O)NC2CCCCC2)cc1 13%
CCOC(=O)NNC(=O)c1ccc(Cl)cc1 -7.6%
CCOC(=O)c1[nH]c(C)c(C(=O)OCC(=O)N2c3ccccc3CC2C)c1C (stereo not given) 2.3%
CN1CCN(C(=O)Cn2c(C(F)(F)F)nc3ccccc32)CC1 1.3%
COc1ccc(/C=N/Nc2nc3ccccc3c(=O)[nH]2)cc1 2.7%
